The sample as a whole holds a higher share of hits than the screen did.
KDM5B inh: inhibitors of human KDM5B histone demethylase; Q9UGL1; KDM5B demethylase, FDH-coupled NADH fluorescence (FDH is formaldehyde dehydrogenase); Potency, µM (titrated, usually from 57.7 µM), usual class: inhibitors; 220,000 tested, 2.6% active; AID 1347165; active = well fitted inhibition curve with a large enough effect; note: 0% is about no effect; nearly all actives have a fitted effect of over 70% in size
Target sequence (Q9UGL1 whole entry, looked up): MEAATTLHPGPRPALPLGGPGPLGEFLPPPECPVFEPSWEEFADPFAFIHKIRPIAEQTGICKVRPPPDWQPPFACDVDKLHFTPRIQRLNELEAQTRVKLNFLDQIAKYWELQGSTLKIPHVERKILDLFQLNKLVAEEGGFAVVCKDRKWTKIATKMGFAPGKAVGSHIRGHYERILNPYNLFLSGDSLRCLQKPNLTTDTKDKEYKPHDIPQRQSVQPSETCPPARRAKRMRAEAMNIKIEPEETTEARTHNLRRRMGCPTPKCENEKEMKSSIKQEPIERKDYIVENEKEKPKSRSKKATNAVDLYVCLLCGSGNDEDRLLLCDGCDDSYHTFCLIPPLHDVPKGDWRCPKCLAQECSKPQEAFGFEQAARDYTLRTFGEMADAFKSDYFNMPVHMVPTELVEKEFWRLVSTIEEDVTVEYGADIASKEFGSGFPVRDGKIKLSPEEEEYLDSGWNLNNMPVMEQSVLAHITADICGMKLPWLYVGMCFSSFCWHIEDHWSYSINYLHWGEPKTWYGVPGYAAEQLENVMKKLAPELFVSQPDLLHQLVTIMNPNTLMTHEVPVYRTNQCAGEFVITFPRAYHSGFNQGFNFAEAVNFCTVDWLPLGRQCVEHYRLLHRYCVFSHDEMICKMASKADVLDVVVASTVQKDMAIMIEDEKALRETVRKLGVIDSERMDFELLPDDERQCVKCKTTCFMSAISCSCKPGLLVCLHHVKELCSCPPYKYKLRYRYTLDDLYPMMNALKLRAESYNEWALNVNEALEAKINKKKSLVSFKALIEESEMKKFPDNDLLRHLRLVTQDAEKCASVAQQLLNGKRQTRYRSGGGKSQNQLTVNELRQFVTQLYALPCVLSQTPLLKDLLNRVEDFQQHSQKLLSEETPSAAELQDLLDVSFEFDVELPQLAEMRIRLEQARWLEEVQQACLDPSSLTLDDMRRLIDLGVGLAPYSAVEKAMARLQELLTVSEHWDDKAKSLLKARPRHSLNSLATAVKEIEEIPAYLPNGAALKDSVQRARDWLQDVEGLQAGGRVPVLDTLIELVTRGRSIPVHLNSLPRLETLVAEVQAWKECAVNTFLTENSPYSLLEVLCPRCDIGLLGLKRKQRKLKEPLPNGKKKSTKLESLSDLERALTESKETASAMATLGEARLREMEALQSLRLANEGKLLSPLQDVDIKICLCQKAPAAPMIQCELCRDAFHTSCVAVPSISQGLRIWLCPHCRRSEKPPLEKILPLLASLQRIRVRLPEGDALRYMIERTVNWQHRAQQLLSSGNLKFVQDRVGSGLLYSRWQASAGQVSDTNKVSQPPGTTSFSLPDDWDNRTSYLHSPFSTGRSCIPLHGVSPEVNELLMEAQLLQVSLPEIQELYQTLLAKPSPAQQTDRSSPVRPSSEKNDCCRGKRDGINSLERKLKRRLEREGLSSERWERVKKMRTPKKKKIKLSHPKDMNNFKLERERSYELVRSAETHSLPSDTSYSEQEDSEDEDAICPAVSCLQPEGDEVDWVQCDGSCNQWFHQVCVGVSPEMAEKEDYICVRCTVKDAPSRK
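Measured: NADH fluorescence change, 30 min, RT. System: KDM5BΔAP 200 nM final, H3K4me3 peptide, α-KG, Fe(II), ascorbate, NAD⁺ plus FDH, pH 7.5 HEPES. Compounds: titrated, 10 min pre-incubation with enzyme.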
The depositor's hits bear a star; i = inactive. Potency is the fitted concentration of half-maximal effect.

SMILES	KDM5B inh
CN(C)C[C@@H]1CN(c2ccncn2)C[C@H]1NC(=O)c1ccc(Cl)s1	i
Cc1cc(C)cc(C(=O)OCC(=O)c2c(C)cc(C)cc2C)c1	i
CC(C)n1nc(C(=O)Nc2nnc(C3CC3)s2)c2ccccc2c1=O	i
Cc1ccccc1C(=O)N1CCc2[nH]nc(C(=O)NCCCc3ccccc3)c2C1	i
CCCC(=O)N1Cc2ccccc2CC2(CCCCN2C)C1 (stereo not given)	i
CN(C)C[C@@H]1CN(C)C[C@H]1NC(=O)c1ccc(Br)cc1	i
CN1CCC2(C1)CN(CC1CC1)c1ccc(C(=O)NC3CCC3)cc12 (stereo not given)	35.5µM*
CC(C)c1nc(N(C)Cc2cc(-c3cccnc3)no2)c2cnn(C)c2n1	i
Cc1cc(C(=O)NCc2ccc(F)cc2)c2c(C3CCCN3)noc2n1 (stereo not given)	i
COc1ncccc1-c1cc2c(ccn2Cc2ccncc2)c(N2CCOCC2)n1	7.94µM*
O=C(Nc1ccc(F)cc1F)N1CCC(Oc2ncccc2C(=O)N2CCOCC2)C1 (stereo not given)	i
COC1CN(C2CCN(C(=O)c3sc(C)nc3C)CC2)C12CCOCC2 (stereo not given)	i
CCOCC(=O)N1CCN(c2nnnn2-c2ccccc2)CC(O)C1 (stereo not given)	i
O=C(CSc1nc2c(c(=O)[nH]1)CN(Cc1ccc3c(c1)OCO3)CC2)Nc1ccc(F)cc1	i
CC(=O)N1C[C@@H]2CCCN3CCC[C@@H]([C@H]23)[C@H]1CCCC(=O)N1CCN(c2ccccc2)CC1	i
COCCN1CCC2(CCC1=O)CCN(C(=O)c1ccc(Cc3c(C)noc3C)o1)CC2	i
COc1ccc(OC)c(CN2CCNc3cnc(Nc4cccnc4)cc3C2)c1	25.1µM*
COc1ccc(Cc2nnc(SCC(=O)Nc3ccc(Br)c(C)c3C)n2C)cc1	i
CCc1nc2c(=O)n(CC(=O)N3CCC(Cc4ccccc4)CC3)nc(C)c2s1	i
CN1C(=O)CO[C@H](c2ccc(NC(=O)c3ccc(C(F)(F)F)cc3)cc2)[C@H]1CO	i
c1ccc(CC2=NOC3(CCN(Cc4ccccc4)C3)C2)cc1 (stereo not given)	31.6µM*
COc1cccc2c1N(C(=O)c1cnc3c(cnn3C(C)C)c1)CCC2	i
CN1CCN(C(=O)CCC[C@@H]2[C@H]3CCCN4CCC[C@@H](CN2C(=O)c2cccnc2)[C@@H]34)CC1	i
O=C(CCc1nc(-c2ccccc2)no1)Nc1cccc(S(=O)(=O)NC2=NCCC2)c1	i
COC[C@@H]1CN(c2cnccn2)C[C@H]1C(=O)NCCc1ccccn1	20µM*
SMILES	KDM5B inh
Cc1ccccc1[C@H]1C[C@@H](O)[C@@H](O)[C@@H]1NC(=O)C(C)C	i
O=C(c1ccc(N2CCCOCC2)nc1)N1CCC(Oc2cccnc2)CC1	i
CCc1ccc(-c2cc(C(F)(F)F)n3nc(C(=O)NCc4cnn(C)c4)cc3n2)s1	i
COc1ccc2cc(C(=O)N3CCc4nn(C)c(=O)n4CC3)[nH]c2c1	25.1µM*
Cc1ccc(C)c(C(=O)NCCn2ccn3nc(-c4cc(C)ccc4C)cc3c2=O)c1	31.6µM*
Cc1ccccc1S(=O)(=O)N1CCCC(CCC(=O)NC2CC2)C1 (stereo not given)	14.1µM*
COc1cc(NC(=S)N[C@H]2CO[C@H]3[C@@H]2OC[C@@H]3n2nnnc2Oc2ccc(-n3cncn3)cc2)cc(OC)c1	i
OCCN1CCN(c2ccc(-c3nc(-c4cccc(C(F)(F)F)c4)no3)cn2)CC1	28.2µM*
O=C([C@H]1C[C@H](Oc2ccccc2)CN1S(=O)(=O)Cc1ccccc1F)N1CCOCC1	i
Cc1cccc(CN2CC(N(Cc3cccnc3)S(C)(=O)=O)C2)c1	i
CC(C)c1cc(-c2nc(-c3ccc(Br)cc3)no2)n[nH]1	i
Cc1noc(C)c1CC(=O)N[C@@H]1CN(C2CCOCC2)C[C@H]1CN(C)C	i
CCCN(CCC)C(=O)Cc1c(C)[nH]c2ccc(F)cc12	i
COc1cc(C2CC(=O)c3c([nH]c(C(=O)OC4CCCC4)c3C)C2)cc(OC)c1OC (stereo not given)	i
O=C(c1ncccn1)N1CC(F)(F)C[C@H]1c1nc(C2CC2)no1	i
CC(=O)Nc1ccc(NC(=O)C2CCN(c3cnccn3)CC2)cc1	i
Cc1ccc(-c2cnc(CCC(=O)NCc3ccccc3)o2)cc1C	i
COc1c(/C=N/NC(=O)[C@H]2C[C@@H]2c2ccccc2)c(CCN(C)C(C)=O)cc2c1OCO2	i
O=C(COc1ccccc1Cl)Nc1ccccc1-c1nc(-c2ccncc2)no1	i
Cc1ccc(NC(=O)CCc2ccc(C)s2)c(C)c1	i
COCCN(CC1CC1)C(=O)c1ccc2nc(-c3ccc(F)cc3)cn2c1	25.1µM*
Cc1noc2ccc(-c3cccnc3)nc12	i
Cc1ccc2c(C(=O)NCc3ccccc3Cl)cc(NC(=O)C(C)C)cc2n1	14.1µM*
C#CCN(C)C(=O)c1c(-c2ccccc2)noc1[C@H](C)O	i

Compound activity from PubChem BioAssay.
